Screening results deposited in PubChem BioAssay by Broad Institute.
The full list was thinned out, with hits kept by preference.
IDE exosite FP: insulin-degrading enzyme (human) exo-site inhibition; purified IDE, FL-6b probe fluorescence polarization; stronger effect = lower value; z-score at 20 µM; 17,000 compounds, 6.3% hits; AID 1259349;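 active = z-score of -3 or lower, meaning strong loss of probe binding signal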;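 also: His-tagged human IDE residues 42-1019 made in E. coli with 30 nM FL-6b probe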
* hit, by the source's call; ! = a repeat was not active.

SMILES	IDE exosite FP
OC[C@H]1[C@H](c2ccc(-c3ccccc3F)cc2)[C@H]2CN(Cc3ccncc3)CCCCN21	-3.3*
Cc1ccccc1-c1ccc([C@H]2[C@@H](CO)N3CCCCN(Cc4cccnc4)C[C@H]23)cc1	-11*
Cc1cccc(-c2ccc([C@H]3[C@H]4CN(C(=O)NC5CCCCC5)CC(=O)N4[C@H]3CO)cc2)c1	-9.5*
CCS(=O)(=O)Nc1ccc2c(c1)C(=O)N(C)[C@H]1CC[C@H](CC(=O)N[C@H]3CCN(Cc4ccccc4)C3)O[C@@H]1CO2	-0.44
COc1ccccc1NC(=O)N1CCCCN2[C@H](C1)[C@@H](c1ccc(C#Cc3ccccc3)cc1)[C@@H]2CO	2.6
O=C(N[C@@H]1CC[C@@H](CCNS(=O)(=O)c2ccc(F)cc2)O[C@@H]1CO)C1CCC1	3.4
N#C[C@@H]1[C@H](c2ccccc2C2=CCCC2)[C@H](CO)N1C(=O)Cc1ccncc1	0.41
O=C1CN(S(=O)(=O)Cc2ccccc2)C[C@H]2[C@H](c3ccc(C#Cc4cccnc4)cc3)[C@@H](CO)N12	3.2
O=C(C[C@H]1CC[C@@H]2[C@H](COC[C@@H](O)CN2C(=O)Nc2ccccc2)O1)NCc1ccccc1F	0.97
COc1ccc(-c2ccc([C@H]3[C@@H](C#N)N(C(=O)C4CC4)[C@@H]3CO)cc2)cc1	0.4
Cc1ccc(-c2ccc([C@H]3[C@H](CO)N4C(=O)CN(C(=O)Nc5cccc(F)c5)C[C@@H]34)cc2)cc1	2.4
CC(C)(C)S(=O)N1Cc2cc(C(=O)NCc3ccc(Oc4ccccc4)cc3)nc(-c3cccc(C#CCC4CCCC4)c3)c2[C@@H]1CCO (stereo not given in full)	3.1
CC(=O)N(C)C[C@H]1[C@@H](c2ccc(-c3cccc(C#N)c3)cc2)[C@@H](CO)N1C(C)=O	0.89
Cc1noc(C)c1S(=O)(=O)Nc1ccc2c(c1)CC(=O)N([C@H](C)CO)C[C@H](C)[C@H](CN(C)Cc1ccc(Oc3ccccc3)cc1)O2	0.079
CC(C)CC#Cc1ccc([C@@H]2[C@H]3CN(C(=O)c4ccccn4)CC(=O)N3[C@H]2CO)cc1	1.2
Cc1ccccc1-c1ccc(C2[C@H]3CNC[C@@H]2N3S(=O)(=O)c2ccccc2)cc1 (stereo not given in full)	-1.5
COc1ccccc1-c1ccccc1[C@H]1[C@H](C#N)N(C(=O)C2CC2)[C@H]1CO	3.4
O=C(NC1CCCC1)N1CCCCN2[C@H](CO)[C@@H](c3ccc(/C=C/c4ccccc4)cc3)[C@@H]2C1	-2.8
COc1cccc(S(=O)(=O)N2C[C@@H]3N[C@H](C2)C3c2ccc(-c3ccccc3F)cc2)c1 (stereo not given in full)	0.57
C/C=C/c1ccc([C@@H]2[C@@H](CO)N3C(=O)CN(Cc4ccc(C)cc4)C[C@@H]23)cc1	1.2
OC[C@@H]1[C@H](c2ccc(C#Cc3ccccc3F)cc2)[C@@H]2CN(CC3CCOCC3)CCCCN12	-1.7
COC(=O)c1ccc(CN2CC(=O)N3[C@@H](CO)[C@H](c4ccc(-c5cccnc5)cc4)[C@@H]3C2)cc1	-0.38
Cc1cccc(S(=O)(=O)N2C[C@@H]3N[C@H](C2)C3c2ccc(-c3cncnc3)cc2)c1 (stereo not given in full)	0.092
CC(=O)NC[C@H]1[C@@H](c2ccc(C3=CCCC3)cc2)[C@@H](CO)N1C(=O)C1CCC1	0.91
O=C(Nc1cccc(F)c1)N1C[C@@H]2N[C@H](C1)C2c1ccc(-c2cccnc2)cc1 (stereo not given in full)	1.4
SMILES	IDE exosite FP
COc1cccc(C#Cc2ccc([C@H]3[C@@H](CO)N4C(=O)CN(C(=O)c5ccncc5)C[C@H]34)cc2)c1	-8.4*
COc1cccc(C#Cc2ccc([C@H]3[C@@H](C#N)N(C(=O)c4ccccn4)[C@@H]3CO)cc2)c1	-1.1
C[C@H]1CN([C@@H](C)CO)S(=O)(=O)c2ccc(C#CCC3CCCC3)cc2O[C@H]1CN(C)C(=O)c1cnccn1	-0.23
CN1CCCCN2[C@@H](CO)[C@H](c3ccc(Br)cc3)[C@@H]2C1	1.7
Cc1ccc(NC(=O)Nc2ccc3c(c2)C(=O)N(C)[C@@H]2CC[C@H](CC(=O)NCC(F)(F)F)O[C@@H]2CO3)cc1	-1.1
CCCNC(=O)N1CC(=O)N2[C@H](CO)[C@H](c3ccc(C#Cc4ccc(F)cc4)cc3)[C@@H]2C1	-0.11
O=C(C1CCCCC1)N1CC(=O)N2[C@H](CO)[C@@H](c3ccc(-c4cccnc4)cc3)[C@H]2C1	-0.58
CCC(=O)Nc1ccc2c(c1)OC[C@@H](C)N(Cc1ccccc1)C[C@H](C)[C@H](OC)CN(C)C2=O	1.6
OC[C@H]1[C@@H](c2ccc(C#Cc3ccccc3F)cc2)[C@@H]2CN(Cc3cncnc3)CCCCN12	-15*
O=C(Nc1ccccc1F)N1CC(=O)N2[C@H](C1)[C@H](c1ccc(C#CC3CC3)cc1)[C@@H]2CO	-0.16
Cc1ccccc1-c1ccc(C2[C@H]3CNC[C@@H]2N3S(=O)(=O)c2ccccc2C)cc1 (stereo not given in full)	-0.51
